# Measurements as given in PubChem BioAssay AID2551 (National Center for Advancing Translational Sciences (NCATS), 2010).
# Screen size: about 310,000 compounds; about 17,000 (5.5%) were called active. Inconclusive results (about 11%) are left out. The sample as a whole holds a higher share of actives than the screen did. Unmarked numbers belong to inactive results. The call rests on the fitted dose curve; in most records, active means well fitted inhibition curve with a large enough effect; inconclusive means small, poorly fitted or top-dose-only effect, or effect the other way; inactive means no such curve, though single readings can be large or run the other way.
# Molecular target: Nuclear receptor ROR-gamma (Mus musculus) (UniProt P51450)
# Experiment: qHTS for inhibitors of ROR gamma transcriptional activity; further: nearly all actives have a fitted effect of over 60% in size
# Details: Drosophila S2 Gal4-RORgamma UAS-luciferase reporter, 20 h; series mostly up to 53.6 µM; activity change, negative = inhibition: at the top concentration
# Source text: NIH Molecular Libraries Probe Production Network [MLPCN] NIH Chemical Genomics Center [NCGC] MLPCN Grant: R03 DA026211-01 Assay Provider: Dan Littman, New York University Assay Overview: The retinoic acid-related orphan receptor (ROR) gamma is a transcription factor that has a central role in the differentiation of Th17 cells, a subset of T helper cells that secrete the inflammatory cytokines IL-17, IL-17F, and IL-22. Th17 cells have been implicated in graft versus host disease, autoimmune disease and asthma. ROR gamma is induced in naive T helper cells in the presence of TGF-beta combined with IL-6, IL-21, or IL-23, and thereafter directs the expression of the Th17 lineage cytokines. To study the mechanism of action of ROR gamma, an insect cell-based assay was screened. This Drosophila Schneider cell line was stably transfected with two vectors: a gene expressing a fusion of the Gal4 DNA binding domain and ROR gamma transactivation domain under the control of the metallothionine promoter and a Photinus luciferase reporter regulated by the Gal4 binding site enhancer, UAS. […] Small molecule inhibitors of ROR gamma activity are detected by a decrease in luciferase reporter activity.
# Assay Protocol Summary: For screening, 600 cells in 4 uL/well were dispensed into white solid 1536-well plates (Grenier) using a solenoid-based dispenser. Following transfer of 23 nL compound or DMSO vehicle by a pin tool, the plates were incubated 1 hr at ambient temperature, and 1 uL/well copper sulfate (700 uM final concentration) was added. The plates were centrifuged 15 s at 1000 RPM and incubated 20 hr at ambient temperature. After addition of 1.5 uL Photinus luciferase detection reagent, the plates were incubated 10 min at ambient temperature and then read by an ViewLux (Perkin Elmer) to detect luminescence. Keywords: NIH Roadmap, MLPCN, MLI, MLSMR, qHTS, NCGC, qHTS, nuclear hormone receptor, retinoic acid-related orphan receptor, ROR gamma
# On the % scale 0 is the no-effect control and ±100 the full control effect; potency means the concentration at half of the fitted maximal effect.
# Chain of Nuclear receptor ROR-gamma (Mus musculus) (P51450 whole entry, looked up): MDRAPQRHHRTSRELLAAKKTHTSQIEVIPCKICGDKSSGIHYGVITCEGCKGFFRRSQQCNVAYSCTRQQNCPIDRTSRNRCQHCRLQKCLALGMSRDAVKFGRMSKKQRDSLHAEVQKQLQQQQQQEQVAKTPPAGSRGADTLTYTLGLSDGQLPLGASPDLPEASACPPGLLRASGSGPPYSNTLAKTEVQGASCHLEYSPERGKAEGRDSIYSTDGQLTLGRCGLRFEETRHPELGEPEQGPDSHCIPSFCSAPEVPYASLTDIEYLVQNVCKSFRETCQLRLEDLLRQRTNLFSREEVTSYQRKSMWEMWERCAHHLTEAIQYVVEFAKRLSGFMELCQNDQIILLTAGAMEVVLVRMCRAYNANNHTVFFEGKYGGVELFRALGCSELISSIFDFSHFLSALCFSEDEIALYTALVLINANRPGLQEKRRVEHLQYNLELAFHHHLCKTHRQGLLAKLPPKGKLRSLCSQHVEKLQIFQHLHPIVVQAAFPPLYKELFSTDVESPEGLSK
SMILES,"activity change, negative = inhibition",Potency
CCOc1ccc(NC(=O)CSc2nncn2C)cc1,6.27%,–
COC(=O)c1ccc2c(=O)n(CCN3CCOCC3)c(SCC(=O)Nc3cccc(OC)c3)nc2c1,14.3%,–
COc1ccc(CN(C)C(=S)Nc2ccc(Cl)cc2Cl)cc1,–,17.8 µM (active)
O=C(Nc1nc2ccc([N+](=O)[O-])cc2s1)c1ccncc1,13%,–
CC(=O)Nc1cccc(OCC(=O)/C=C2\N(C)c3ccccc3C2(C)C)c1,–,7.08 µM (active)
CCOCCOC(=O)C1=C(C)NC(=O)NC1c1ccc2c(c1)OCO2 (stereo unspecified),0.346%,–
Cc1cccc(NC(=S)Nc2ccc(Cl)c(Cl)c2)c1,–,15.8 µM (active)
N#Cc1ccccc1NC(=O)COc1c(Br)cc(Br)c2cccnc12,–,12.6 µM (active)
Cc1ccc(Cn2cc(C(=O)NN)c(=O)c3ccc(F)cc32)cc1,-6.79%,–
C=CCN1C(=O)C(Cc2cccc(Cl)c2)S/C1=N/N=C/c1ccco1 (stereo unspecified),-19%,–
CC(C)=N/N=C1/NC(=O)C(Cc2ccccc2)S1 (stereo unspecified),–,2.51 µM (active)
COc1ccc(C)cc1N(CC(=O)NC(C)c1ccccc1)S(C)(=O)=O (stereo unspecified),16.1%,–
CC(OC(=O)c1ccc2ccccc2n1)C(=O)c1ccccc1 (stereo unspecified),22.8%,–
CSc1nc(-c2ccccc2)nc(C(Cl)Cl)n1,–,7.08 µM (active)
COCCn1c(-c2ccc(OC)c(OC)c2)nc2ccccc21,-28.3%,–
CCc1ccc(NC(=O)CN2C(=O)COc3ccc(S(=O)(=O)N4CCCC4)cc32)cc1,14.7%,–
CCCCNC(=O)N(O)C1N(/N=C/c2ccccc2O)C(=S)SC1(C)C (stereo unspecified),–,11.2 µM (active)
Cc1cccc(N(CC(=O)Nc2ccc(-c3nc4ccc(C)cc4s3)cc2)S(C)(=O)=O)c1,12.6%,–
CC(=O)c1cccc(NC(=S)N2CCN(S(C)(=O)=O)CC2)c1,-0.8%,–
CC1CCN(CC(O)COc2ccc(C(=O)c3ccccc3)cc2)CC1 (stereo unspecified),-4.49%,–
COc1cccc(-c2nc3n(n2)C(c2ccccc2Cl)C(C(N)=O)=C(C)N3)c1 (stereo unspecified),10.2%,–
CC1(C)Cc2ccccc2-c2nc(CN3CCOCC3)[nH]c(=O)c21,-5.08%,–
Cc1cccc(-c2c(NC(=O)c3ccco3)oc3ccc(Cl)cc3c2=O)c1,-0.588%,–
COc1cccc(NC(=S)N(CCc2c(C)[nH]c3ccccc23)Cc2ccco2)c1,–,11.2 µM (active)
CCCn1nc(NC(=O)C(C)C)c2cc3cc(OC)ccc3nc21,5.01%,–
CCNCc1cc2cc(C)ccc2[nH]c1=O,-37.6%,–

SMILES,"activity change, negative = inhibition",Potency
CCOc1ccccc1NC(=O)C12CC3CC(C1)CC(c1ccc(C)cc1)(C3)C2,8.47%,–
CC(NC(=O)c1ccco1)C(=O)Nc1nc(-c2ccccn2)cs1 (stereo unspecified),–,11.2 µM (active)
CCC1C/C(=C/c2cccs2)C(=O)/C(=C/c2cccs2)C1 (stereo unspecified),-10.2%,–
O=C(NC(=O)c1ccccc1)NC(=O)c1ccccc1,-17.4%,–
O=[N+]([O-])c1ccc(N/N=C/c2ccccc2)cc1,-1.85%,–
O=C(c1cccc(F)c1)N1CCC(O)(c2cccnc2)CC1,13.9%,–
CC(NC(=S)Nc1ccccc1)C1COc2ccccc2O1 (stereo unspecified),–,6.31 µM (active)
CCOc1ccc(NC(=S)N2CCC(N(C)CC3CCCO3)CC2)cc1 (stereo unspecified),-15.5%,–
Cc1cccc(C(=O)NNC(=O)CSc2nnc(C(C)C)n2C)c1,-19.4%,–
COC(=O)c1ccc(NC(=O)c2cc3c(CO)cnc(C)c3oc2=Nc2cccc(C(N)=O)c2)cc1,24.6%,–
Cc1ccc(Nc2nc(N3CCOCC3)nc(N3CCOCC3)n2)cc1Cl,3.19%,–
C=CCNC(=S)NNc1ncnc2sc3c(c12)CC(C)(C)OC3,–,1.26 µM (active)
COC(=O)C(NC(C)=O)(Nc1nc2c(s1)CCCC2)C(F)(F)F (stereo unspecified),0.2%,–
CCCc1[nH]nc2c1C(c1ccc(OC(=O)c3ccco3)cc1)C(C#N)=C(N)O2 (stereo unspecified),-14.4%,–
O=C(N/N=C/c1ccc(OCc2ccccc2)cc1)c1ccc(O)cc1,–,8.91 µM (active)
Cc1ccc2sc(NNC(=O)c3ccc4c(c3)OCCO4)nc2c1C,–,7.94 µM (active)
Cc1nc(-c2ccc(F)cc2)c(CC(=O)N2CCN(S(=O)(=O)c3ccc(F)cc3)CC2)s1,33.3%,–
O=C(N/N=C/c1ccco1)c1ccc(C(=O)N/N=C/c2ccco2)o1,18.2%,–
O=C(NCc1cccc(CNC(=O)Nc2cccc(O)c2)c1)Nc1cccc(O)c1,0.886%,–
CC(CC(=O)Nc1ccc(F)cc1F)S(=O)(=O)c1ccc2c(c1)NC(=O)CO2 (stereo unspecified),18.2%,–
COc1ccc(Oc2ncc3nc(C)c(=O)n(-c4ccccc4)c3n2)cc1,-22.3%,–
CC(C)CNS(=O)(=O)c1ccc(CCC(=O)NCc2ccc(Cl)cc2)cc1,26.1%,–
O=C(NCC(=O)N(c1ccccc1)C(C(=O)NCC1CCCO1)c1ccccc1)c1cccs1 (stereo unspecified),-4.7%,–
CC1=C(C(=O)OC2CCCCC2)C(c2ccccc2F)NC(=O)N1 (stereo unspecified),12.3%,–
CSc1ccccc1OCc1cc(C(=O)N(C)CCc2c(C)n[nH]c2C)no1,-3.27%,–
COc1ccc(C(CNC(=O)COc2ccccc2OC)N2CCCCC2)cc1 (stereo unspecified),-9.48%,–

SMILES,"activity change, negative = inhibition",Potency
CCC(C)N1C(=S)SC(C)(C)C1N(O)C(=O)NC1CCCCC1 (stereo unspecified),-15.4%,–
CCOC(=O)NN1C(=O)c2ccccc2NC1c1cccc(O)c1 (stereo unspecified),16.3%,–
COc1ccc(N2C(=O)CC(Sc3n[nH]c(-c4ccc(C)cc4)n3)C2=O)cc1 (stereo unspecified),–,20 µM (active)
CN(CCc1ccccn1)C1CCCN(S(=O)(=O)c2ccccc2Cl)C1 (stereo unspecified),0%,–
S=C(NC1CCCCC1)NN1CCOCC1,–,8.91 µM (active)
COc1cc(C2/C(=C(\O)c3ccc4c(c3)CC(C)O4)C(=O)C(=O)N2c2nnc(C)s2)cc(OC)c1OC (stereo unspecified),32.8%,–
C=CCN1CN(S(=O)(=O)c2ccc(OC)cc2)c2nc3ccccc3nc21,14.6%,–
O=C(NC1CCCC1)C(c1ccc(Cl)cc1)N(C(=O)c1csnn1)C1CC1 (stereo unspecified),0.541%,–
COc1cc2ccccc2cc1C(=O)Nc1ccccc1C,-19.4%,–
Cc1nc2ccccc2c(=O)n1NC(=O)c1ccccc1,-41%,–
CCOC(=O)C1(CCOC)CCN(Cc2cc3ccccc3s2)CC1,-12.6%,–
CCC(C)[C@H](NC(=O)N1c2ccccc2NC(=O)[C@@H]1C(C)C)C(=O)N[C@@H](Cc1ccccc1)C(=O)O (stereo partly specified),-3.74%,–
Cc1nn2c3ccccc3nc2n(C)c1=O,-32%,–
CN(CCc1ccccn1)C(=O)c1ccc(OC2CCN(Cc3ccccn3)CC2)cc1,-15%,–
COc1ccc(/C=C(/CC(=O)Nc2ccc(C)cc2)c2nc3ccccc3s2)cc1,33.7%,–
CCOc1cc2[nH]c(=S)n(Cc3ccc(C(=O)NCCOC)cc3)c(=O)c2cc1OCC,-43.7%,–
Cc1ccc(CNC(=O)C2CCCN2S(=O)(=O)c2ccc3c(c2)C(C)(C)C(=O)N3C)cc1 (stereo unspecified),-3.5%,–
Cc1cc(Cl)c(S(=O)(=O)NCc2cccnc2)cc1OCC(N)=O,8.15%,–
CC1=C(C(N)=O)C(c2ccc(Br)cc2)n2ncnc2N1 (stereo unspecified),-6.5%,–
COc1ccc(NC(=O)COc2ccc(C(=O)c3ccc(F)cc3)cc2)cc1S(N)(=O)=O,1.06%,–
CCN(CC)CC(=O)c1c[nH]c2ccc(OC)cc12,-6.89%,–
CC(=O)Nc1ccc(S(=O)(=O)Nc2cc(C)cn(Cc3ccc(C)cc3)c2=O)cc1,0%,–
CCCn1c(C(O)c2cc(OC)ccc2OC)nc2ccccc21 (stereo unspecified),–,17.8 µM (active)
CCn1c(CNS(=O)(=O)c2ccc(Cl)cc2)n[nH]c1=S,-10.8%,–
COc1cc(OC)cc(C(=O)Nc2nnc(SCC(=O)NCC3CCCO3)s2)c1 (stereo unspecified),4%,–
O=C(CN1CCN(c2ccc(F)cc2)CC1)Nc1cccc(C(F)(F)F)c1,1.67%,–

SMILES,"activity change, negative = inhibition",Potency
CCOC(=O)c1sc(NC(=O)c2sc(C)nc2C)nc1C,-27%,–
S=c1[nH]c(-c2cccs2)cn1-c1ccccc1,–,5.01 µM (active)
O=C(CN1C(=O)c2ccccc2C1=O)NCc1ccc(C(=O)O)cc1,-11.3%,–
CC(NC(=S)NC1CCCCC1)C(c1ccccc1)N1CCOCC1 (stereo unspecified),–,5.01 µM (active)
Cc1cc(C)cc(C(=O)NCCN2CCOCC2)c1,-10.6%,–
Cc1nc(Nc2ccccc2F)c2nnn(Cc3ccccc3Cl)c2n1,3.39%,–
COc1ccc(/C=C/C(=O)NC(=S)N2CCCC(C(N)=O)C2)cc1 (stereo unspecified),-29.3%,–
O=C(Nn1cnnc1)c1cc(Cl)ccc1Cl,-18%,–
CC1Sc2ccc(S(=O)(=O)CCC(=O)NCc3ccccc3Cl)cc2NC1=O (stereo unspecified),10.1%,–
O=C(N/N=C/c1ccccc1O)/C(=C/c1ccccc1)CCO,–,1.12 µM (active)
CCOc1ccc(N/C=C/C(=O)c2cc(OC)c(OC)c(OC)c2)cc1,26%,–
COc1ccc(OC)c(CNC(=O)Cn2nc(C)c3c(C)n(-c4ccc(C)cc4)nc3c2=O)c1,33.3%,–
Cc1nc2nc(C)c(NS(=O)(=O)c3ccc(C(C)(C)C)cc3)c(=O)n2[nH]1,-9.88%,–
COc1ccc(C2NC(=O)N(C)C(C)=C2[N+](=O)[O-])cc1 (stereo unspecified),-29.9%,–
CC(C)CC(=O)NC(=S)NNC(=O)c1cccc([N+](=O)[O-])c1,–,12.6 µM (active)
Cc1cc(C)cc(C(=O)OCC(=O)NCCNC(=O)COC(=O)c2cc(C)cc(C)c2)c1,–,0.0708 µM (active)
COc1cc2c(cc1/C=C1/NC(=O)N(c3ccccc3)C1=O)OCO2,1.89%,–
COc1ccc(N2C(=O)C(Cc3ccccc3)NC2=S)cc1 (stereo unspecified),-5.44%,–
Cc1cccc(C(=O)Nc2nnc(S(=O)(=O)N3CCCCCC3)s2)c1,16.9%,–
c1csc(-c2nc(-c3ccncc3)no2)c1,-25.3%,–
Cc1ccccc1-c1ccc(C(=O)O)s1,-6.92% [at 96.6 µM],–
CCOC(=O)N1CCC(N2Cc3cccc(C(=O)Nc4ccc(S(=O)(=O)N(CC)CC)cc4)c3C2=O)CC1,-9.07%,–
COc1cccc(NC(=O)CSc2nnc(Cc3ccc(OC)c(OC)c3)o2)c1,-8.74%,–
